# Data from a collection of fitness landscapes (doi:10.1126/science.1257360).
# Whole data set: some 140,000 sequences, median “enrichment ratio after two sorts for PhoP signalling” near 0, cut for the highest 2% near 11. This excerpt belongs to a sample that is enriched for the highest values.
# B1: PhoQ; a variant is named by its letters at X, in order, P23837 (parent)
# chain: MKKLLRLFFPLSLRVRFLLATAAVVLVLSLAYGMVALIGYSVSFDKTTFRLLRGESNLFYTLAKWENNKLHVELPENIDKQSPTMTLIYDENGQLLWAQRDVPWLMKMIQPDWLKSNGFHEIEADVNDTSLLLSGDHSIQQQLQEVREDDDDAEMTHSVAVNVYPATSRMPKLTIVVVDTIPVELKSSYMVWSWFIYVLSANLLLVIPLLWVAAWWSLRPIEALAKEVRELEEHNRELLNPATTRELTSLVRNLNRLLKSERERYDKYRTTLTDLTHSLKTPLXXLQXXLRSLRSEKMSVSDAEPVMLEQISRISQQIGYYLHRASMRGGTLLSRELHPVAPLLDNLTSALNKVYQRKGVNISLDISPEISFVGEQNDFVEVMGNVLDNACKYCLEFVEISARQTDEHLYIVVEDDGPGIPLSKREVIFDRGQRVDTLRPGQGVGLAVAREITEQYEGKIVAGESMLGGARMEVIFGRQHSAPKDE
# Variants of: B1
# Experiment: enrichment ratio after two sorts for PhoP signalling (ratio (wild type AVST 3.29)); higher = more functional
# Settings: with PhoP (E. coli)
row,Variant,enrichment ratio
1,RAQI,≤ 0.25
2,MIHT,≤ 0.25
3,DVMK,≤ 0.25
4,WFDE,≤ 0.25
5,HTHH,≤ 0.25
6,ATIM,19.5
7,TQGG,1.42
8,ADIM,≤ 0.25
9,TQGQ,28
10,TQGA,2.57
11,YDIM,≤ 0.25
12,TDIS,1.04
13,HSAY,≤ 0.25
14,EAHH,≤ 0.25
15,YEYT,≤ 0.25
16,DFEY,≤ 0.25
17,KSCC,≤ 0.25
18,NSCC,≤ 0.25
19,SICC,17.3
20,TSCC,17.3
21,WICC,≤ 0.25
22,SSTC,10.3
23,SQCC,8.97
24,IQCC,≤ 0.25
25,SNCC,14.7

row,Variant,enrichment ratio
1,KYCC,≤ 0.25
2,SRCC,0.803
3,SSCC,17.1
4,IFYT,≤ 0.25
5,FSGP,≤ 0.25
6,NGLQ,≤ 0.25
7,YYFP,≤ 0.25
8,DWCC,≤ 0.25
9,CTCC,≤ 0.25
10,GTCC,≤ 0.25
11,STCC,13.7
12,YTCC,≤ 0.25
13,TQCC,65
14,TTCC,11.5
15,FQCC,≤ 0.25
16,ITCC,≤ 0.25
17,EYTF,≤ 0.25
18,NSIQ,≤ 0.25
19,HLYG,≤ 0.25
20,PLPH,≤ 0.25
21,MDHD,≤ 0.25
22,IKKC,≤ 0.25
23,ANYN,≤ 0.25
24,ANSL,16.8
25,ARSL,0.309

row,Variant,enrichment ratio
1,ANYM,0.253
2,ADSL,≤ 0.25
3,HWVL,≤ 0.25
4,AHIL,≤ 0.25
5,ANVL,13.9
6,AIIL,1.11
7,ANNL,15.7
8,ANIL,22.8
9,ADVL,3.21
10,GFRD,≤ 0.25
11,EGVS,≤ 0.25
12,WVKG,≤ 0.25
13,NCEQ,≤ 0.25
14,GGVL,7.68
15,NKTR,≤ 0.25
16,AQCL,16
17,ANCL,21.8
18,AQEL,≤ 0.25
19,AKCL,3.3
20,NICL,3.87
21,AQRL,≤ 0.25
22,AWCL,0.642
23,AICL,17.5
24,ADIL,8.79
25,WICL,≤ 0.25

row,Variant,enrichment ratio
1,AKIL,18.4
2,TKIL,8.86
3,EAPP,≤ 0.25
4,VFQT,≤ 0.25
5,VNLF,≤ 0.25
6,YIYL,≤ 0.25
7,IDEK,≤ 0.25
8,TVNP,≤ 0.25
9,YDMC,≤ 0.25
10,WVMR,≤ 0.25
11,KNDA,≤ 0.25
12,NLGK,≤ 0.25
13,IKGA,≤ 0.25
14,WTQR,≤ 0.25
15,KKSG,≤ 0.25
16,AVSG,16.7
17,TIKN,≤ 0.25
18,ACSN,4.45
19,AISG,19
20,TISN,13.4
21,ACSG,12.3
22,AHSG,6.86
23,ADSG,1.26
24,ACSR,7.12
25,WISN,≤ 0.25

row,Variant,enrichment ratio
1,ARSG,≤ 0.25
2,FHWW,≤ 0.25
3,EFGD,≤ 0.25
4,HEGI,≤ 0.25
5,PMHY,≤ 0.25
6,DEAG,≤ 0.25
7,PCRA,≤ 0.25
8,MPIN,≤ 0.25
9,QRYD,≤ 0.25
10,DRYI,≤ 0.25
11,RDAL,≤ 0.25
12,KVFV,≤ 0.25
13,TISG,19.4
14,PISG,≤ 0.25
15,WISG,≤ 0.25
16,VGFY,≤ 0.25
17,MQYW,≤ 0.25
18,NMLQ,≤ 0.25
19,SALQ,17.5
20,TMLQ,12.2
21,YALQ,4.04
22,SNLQ,15.3
23,KQLQ,≤ 0.25
24,SILQ,6.96
25,MMLQ,≤ 0.25

row,Variant,enrichment ratio
1,TPLQ,≤ 0.25
2,DPLQ,≤ 0.25
3,LNLQ,≤ 0.25
4,SQLQ,13.6
5,YDYH,≤ 0.25
6,SRDH,≤ 0.25
7,TGMF,9.36
8,FPKH,≤ 0.25
9,PMKR,≤ 0.25
10,KGCL,≤ 0.25
11,DMWF,≤ 0.25
12,SAVH,7.41
13,DYTW,≤ 0.25
14,SLLQ,7.5
15,SQLA,11.7
16,SQLT,11
17,SFLQ,2.41
18,SQLS,7.34
19,SPLQ,≤ 0.25
20,SELQ,27.9
21,SYLQ,2.49
22,KYLQ,≤ 0.25
23,STLQ,18.3
24,SSLQ,14.5
25,SRLQ,0.442

row,Variant,enrichment ratio
1,SFQN,≤ 0.25
2,PRSD,≤ 0.25
3,SGLR,≤ 0.25
4,RGLQ,≤ 0.25
5,LTLQ,2.15
6,SGLQ,16.6
7,TDLQ,18.8
8,KDLQ,≤ 0.25
9,HQEY,≤ 0.25
10,FHKA,≤ 0.25
11,RKDF,≤ 0.25
12,TFCG,5.19
13,GSLS,11.8
14,GSDN,≤ 0.25
15,GSDK,≤ 0.25
16,GSLA,6.7
17,GSLI,15.5
18,GSLT,9.31
19,AIWD,≤ 0.25
20,LESL,≤ 0.25
21,QELM,≤ 0.25
22,TELM,13.8
23,MELM,17.7
24,MFLM,≤ 0.25
25,NELM,≤ 0.25

row,Variant,enrichment ratio
1,MKLM,7.36
2,RAGW,≤ 0.25
3,SSNF,1.62
4,MSMV,12.7
5,MSLV,14.7
6,MSMG,2.86
7,MSML,14.3
8,MSLS,5.72
9,MSNL,≤ 0.25
10,MSMD,≤ 0.25
11,MSWV,10.2
12,MSHK,≤ 0.25
13,MSMI,23.5
14,MSMS,≤ 0.25
15,DWAP,≤ 0.25
16,DRKM,≤ 0.25
17,HNAE,≤ 0.25
18,LMAI,≤ 0.25
19,EHKQ,≤ 0.25
20,REPP,≤ 0.25
21,MSLE,3.24
22,MLWQ,≤ 0.25
23,WIWQ,≤ 0.25
24,MCWQ,≤ 0.25
25,MSWQ,14.5

row,Variant,enrichment ratio
1,QDWQ,≤ 0.25
2,RTWQ,≤ 0.25
3,QFWQ,≤ 0.25
4,KSWQ,≤ 0.25
5,MFWQ,≤ 0.25
6,TGWQ,22.6
7,QSWQ,33.6
8,QIWQ,34.4
9,SRES,≤ 0.25
10,PTVM,≤ 0.25
11,GKLF,≤ 0.25
12,IMPS,≤ 0.25
13,KGLY,≤ 0.25
14,FVII,≤ 0.25
15,VELP,≤ 0.25
16,RMVC,≤ 0.25
17,DREF,≤ 0.25
18,PGRT,≤ 0.25
19,NVWQ,≤ 0.25
20,MHWQ,≤ 0.25
21,QLWQ,11.9
22,MRWQ,≤ 0.25
23,MGWQ,24.5
24,MMWQ,≤ 0.25
25,TPWQ,≤ 0.25

row,Variant,enrichment ratio
1,MIWQ,24.2
2,MGGG,≤ 0.25
3,REHV,≤ 0.25
4,INFD,≤ 0.25
5,HGVS,≤ 0.25
6,ASCV,18.9
7,ASIS,7.49
8,ASCQ,4.02
9,ASNM,5.71
10,KSCK,≤ 0.25
11,ASTW,≤ 0.25
12,ASCA,13.5
13,ASIV,11.4
14,ASQV,1.45
15,ASIE,0.421
16,ASCK,22.8
17,ASCP,≤ 0.25
18,DLCQ,≤ 0.25
19,APTW,≤ 0.25
20,NWDH,≤ 0.25
21,QMYQ,7.96
22,QHMS,≤ 0.25
23,VRTV,≤ 0.25
24,ATIN,11.9
25,ASCG,18.9

row,Variant,enrichment ratio
1,ASDV,≤ 0.25
2,ASGG,4.75
3,YTIN,≤ 0.25
4,ADIN,≤ 0.25
5,ASTV,12.1
6,ASFG,1.66
7,AITV,6.12
8,ANTV,16.3
9,AHTV,≤ 0.25
10,HSQP,≤ 0.25
11,RWHM,≤ 0.25
12,HETV,4.78
13,RMYW,≤ 0.25
14,EHNH,≤ 0.25
15,VGEA,≤ 0.25
16,SAAE,≤ 0.25
17,RITI,≤ 0.25
18,GKRA,≤ 0.25
19,KSIN,≤ 0.25
20,ASNK,≤ 0.25
21,ASIM,14.6
22,ASIR,0.563
23,TSIA,2.99
24,ASIA,13.9
25,KSIA,≤ 0.25

row,Variant,enrichment ratio
1,ASVN,7.54
2,ASIN,12
3,ASCM,11.6
4,VRCM,≤ 0.25
5,PHTE,≤ 0.25
6,IMWY,≤ 0.25
7,TLSA,7.98
8,KLEH,≤ 0.25
9,ISEL,≤ 0.25
10,VMQA,≤ 0.25
11,GMPK,≤ 0.25
12,ASAE,5.56
13,TNTV,10.2
14,MNTV,12.2
15,MLTV,≤ 0.25
16,ASIC,12.1
17,AWTV,≤ 0.25
18,AMTV,9.95
19,ASRC,≤ 0.25
20,ASTC,5.39
21,AVTV,12.1
22,ASAV,11.5
23,ASWV,≤ 0.25
24,DPKY,≤ 0.25
25,MCMW,≤ 0.25

row,Variant,enrichment ratio
1,PTRL,≤ 0.25
2,ETSM,≤ 0.25
3,LHSW,≤ 0.25
4,ASIL,19.5
5,ASCI,19.9
6,VRCC,≤ 0.25
7,ASIQ,5.62
8,ASFH,≤ 0.25
9,ASCS,4.46
10,ASCC,18.2
11,ASIT,9.21
12,ASWN,≤ 0.25
13,ASII,12.7
14,ASWL,5.05
15,ASCE,4.22
